About 6,100 (1.1%) of roughly 580,000 compounds were called active. Inconclusive results (about 15%) are left out. Shown is part of a subset that was picked to be rich in actives. Unmarked numbers belong to inactive results. Calls come from the whole dose curve; as a rule, active = well fitted inhibition curve with a large enough effect; inconclusive = small, poorly fitted or top-dose-only effect, or another doubt; inactive = no such curve, though single readings can be large or run the other way.
Biological target: Polyunsaturated fatty acid lipoxygenase ALOX12 (Homo sapiens) (UniProt P18054)
Sequence (P18054 whole entry, looked up): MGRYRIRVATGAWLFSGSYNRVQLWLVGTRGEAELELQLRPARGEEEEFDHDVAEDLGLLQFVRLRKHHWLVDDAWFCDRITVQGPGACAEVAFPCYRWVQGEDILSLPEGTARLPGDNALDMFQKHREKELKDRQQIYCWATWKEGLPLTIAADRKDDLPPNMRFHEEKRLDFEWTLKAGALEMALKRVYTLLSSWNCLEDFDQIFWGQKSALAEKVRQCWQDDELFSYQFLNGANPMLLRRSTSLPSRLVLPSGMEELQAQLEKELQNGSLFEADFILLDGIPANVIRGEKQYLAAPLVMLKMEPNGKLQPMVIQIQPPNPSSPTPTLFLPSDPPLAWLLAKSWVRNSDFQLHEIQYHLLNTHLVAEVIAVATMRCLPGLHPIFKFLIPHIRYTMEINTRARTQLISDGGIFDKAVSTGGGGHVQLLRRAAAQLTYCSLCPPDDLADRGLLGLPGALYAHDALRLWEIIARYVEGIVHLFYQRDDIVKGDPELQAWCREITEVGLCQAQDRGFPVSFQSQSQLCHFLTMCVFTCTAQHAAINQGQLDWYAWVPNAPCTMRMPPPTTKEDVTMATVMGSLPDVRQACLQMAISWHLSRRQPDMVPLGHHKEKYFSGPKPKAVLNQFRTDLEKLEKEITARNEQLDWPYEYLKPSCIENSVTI
Experiment: Primary qHTS assay for inhibitors of human arachidonate 12S-lipoxygenase (ALOX12): Round 2
Conditions: purified 12hLO, xylenol orange hydroperoxide absorbance; series mostly up to 108 µM; activity change, negative = inhibition: at the top concentration
Text: Assay Provider: Theodore R. Holman Ph.D. University of California, Santa Cruz, California Human lipoxygenase 12hLO is a member of the closely related lipoxygenase family of enzymes which catalyze the site-specific oxidation of arachidonic acid to various hormone precursor molecules and as such is a candidate for drug development in a variety of disease areas, such as cancer and inflammation. Inhibition of 12hLO activity was screened by utilizing arachidonic acid as a substrate. The extent of hydroperoxide product formation was measured by a secondary chromogenic reaction in which xylenol orange (XO, Sigma-Aldrich, cat. number 39,818-7) reacts with the ferric ions produced from the reaction between the hydroperoxide and ferrous ions. The Fe (III)-XO complex is characterized with red-shifted absorbance at 560 nm. A purified preparation of human 12hLO was supplied by Dr. Holman laboratory, University of California, Santa Cruz.
PROTOCOL TABLE SEQUENCE No. (e.g., 1, 2, 3, etc.); […] (e.g., Cells, Incubation, Reagent, etc.); VALUE; DESCRIPTION 1; Enzyme; 3 uL; 150 nM 12hLO enzyme solution dispensed in 1536-well Greiner black, clear bottom plates. 2; Compound; 23 nL; compounds and controls were added. 3; Incubate; 15 min; room temperature. 4; Substrate; 1 uL; 40 uM arachidonic acid (final concentration). 5; Incubate; 30 min; room temperature. 6; Reagent; 4 uL; Fe-XO solution was added to each well. 7; Incubation; 30 min; room temperature 8; Detector; absorbance; Read 1 at 405 nm absorbance using ViewLux (Perkin-Elmer) CCD imager. 9; Detector; absorbance; Read 2 at 573 nm absorbance using ViewLux (Perkin-Elmer) CCD imager. NOTES (numbers refer to sequence above) 1; 150 nM 12hLO (final concentration) in buffer solution (25 mM Hepes, 0.01% Triton X-100, pH 7.0) was dispensed in columns 1, 2, 5-48. Column 1 is neutral (100% activity). Buffer only was dispensed in columns 3 and 4 as no enzyme negative controls. The plates were covered with metal lids with gas-exchange holes. 2; Compounds were pin transferred via a Kalypsys Pin Tool (Wako USA) in column 5-48. Control compound was transferred in column 2, titration of nordihydroguaiaretic acid (NDGA, Sigma-Aldrich, N5023) with top concentration of 20 mM in DMSO then 1:3 dilution in duplicate. Dilution factor of 23 nL into 4 uL final assay volume. 3; Covered assay plates were incubated for 15 min at room temperature. 4; Substrate was added to start the reaction; 40 uM arachidonic acid (Sigma-Aldrich, St. Louis, MO) was dispensed throughout the plate. 6; Chromogenic detection reagent solution (divalent iron/xylenol orange, Fe-XO) was added to each well: 200 uM xylenol orange, 300 uM ferrous ammonium sulfate prepared freshly in 50 mM sulfuric acid. 8, 9; Two absorbance readouts were obtained at 405 nm and at 573 nm using a ViewLux high-throughput CCD plate imager (Perkin-Elmer). The 573 to 405 (Read 2 / Read 1) absorbance ratio was used to compute reaction progress.
% is set by controls: 0 for no effect and ±100 for the full control effect; potency is the fitted concentration of half-maximal effect.

Row | Structure (SMILES) | activity change, negative = inhibition | Potency
1 | CC1CNCCN1c1ccc(Cl)cc1 (stereo not given) | -26.4% | 
2 | Cc1cc(C)cc(CN2CCC3(CCNCC3)C2)c1 | 51.5% | 
3 | CC(C)(C)c1nc(CN2CCC3(CC2)C(=O)Nc2ccccc23)no1 | 24.8% | 
4 | O=C(c1ccc2c(c1)CCO2)N1C[C@@H](c2ccc(F)cc2)[C@@H]2[C@H]1C1CCN2CC1 | -0.3% | 
5 | C=CCN(CC=C)C(=O)Nc1ccc(OCC)cc1 | 4.53% | 
6 | CCC(CC)c1cc([C@H]2CN3CC[C@H]2C[C@@H]3CNS(=O)(=O)Cc2ccccc2)nc(-c2ccncc2)n1 | 38.2% | 
7 | COc1ccc(CC(=O)N2C[C@@H]3CC[C@H](C2)N(CC2CCC2)C3)c(OC)c1 | 4.55% | 
8 | O=C(NCc1ccccc1)[C@H]1CN2CCC1C[C@@H]2Cn1cc(-c2ccc(F)cc2)nn1 (stereo not given in full) | 11.8% [at 176 µM] | 
9 | COC(=O)[C@@H]1[C@@H](CO)[C@@H]2Cn3c(ccc(Br)c3=O)[C@H]1N2C(=O)c1cnccn1 | 43.2% | 
10 | c1cncc(CNC2=NCCC2)c1 | -16.5% | 
11 | Cc1ncc2c(n1)C[C@@H]1CC[C@H]2N1S(=O)(=O)c1ccc(F)cc1 | 5.01% | 
12 | O=C(Cc1ccccc1)N1[C@H]2CC[C@@H]1c1cnc(-c3ccc(F)cc3)nc1C2 | -12.1% | 
13 | CC(=O)NCC1=C(c2ccc3ccccc3c2)C[C@@H]2CC[C@H]1N2Cc1ccco1 |  | 28.2 µM (active)
14 | COc1ccccc1-c1cc([C@H]2CN3CC[C@H]2C[C@@H]3CNCc2cccc(C#N)c2)n(C)n1 | 101% [at 176 µM] | 
15 | C#C[C@H]1CN2CC[C@H]1C[C@@H]2CNC(=O)C1CC1 | 32.6% [at 176 µM] | 
16 | Cc1cc(N2CCNC[C@@H]2C)ccc1N1CC[C@H](O)C1 |  | 44.7 µM (active)
17 | COc1ccc(-c2cc3c(cc2OC)C2(CCN(C(C)=O)CC2)C(=O)N3)cc1OC | -20.9% [at 176 µM] | 
18 | N#Cc1cccc(NC(=O)NC[C@H]2C[C@@H]3CCN2C[C@@H]3CN2CCN(c3ncccn3)CC2)c1 | 0.779% | 
19 | c1ccc2sc(N3CCNCC3)nc2c1 | -11.3% | 
20 | Cc1noc(C(C)N2CCN(C(=O)Cc3ccccc3)CC2)n1 (stereo not given) | 0.871% | 
21 | COc1nc2c(cc1CNC(=O)C1C(C)(C)C1(C)C)C(=O)N(C1CCCC1)C2 | 3.42% | 
22 | O=c1c2ccccc2nc(/C=C/c2ccco2)n1-c1ccccc1O |  | 35.5 µM (active)
23 | Cc1ncoc1C(=O)NCC1=C(c2cccc3ccccc23)C[C@@H]2CC[C@H]1N2Cc1ccco1 | -20.5% | 
24 | COc1cc2c(cc1OCc1ccccc1)NC(=O)C21CCN(CCC(C)C)CC1 | 19% [at 176 µM] | 

Row | Structure (SMILES) | activity change, negative = inhibition | Potency
25 | CN(C)C(=O)Oc1ccc2c(=O)c(-c3ccc(Br)cc3)c(C(F)(F)F)oc2c1 | -27.7% | 
26 | ClCc1cccnc1 |  | 11.2 µM (active)
27 | COc1ccccc1-c1ccc(N2CC3CC(C2)c2cccc(=O)n2C3)nn1 (stereo not given) | 35.4% | 
28 | O=C(Nc1ccccc1)[C@H]1CN2CCC1C[C@@H]2Cn1cc(CO)nn1 (stereo not given in full) | 18% [at 176 µM] | 
29 | C#C[C@H]1CN2CC[C@H]1C[C@@H]2COC(=O)Nc1cc(OC)cc(OC)c1 |  | 50.1 µM (active)
30 | C=CCN1C(=O)NC(=O)/C(=C/c2ccc(OCC(=O)Nc3ccc(C)cc3)cc2)C1=O |  | 39.8 µM (active)
31 | COc1cc2c(cc1-c1ccncc1)NC(=O)C21CCN(C(C)=O)CC1 | -24% [at 176 µM] | 
32 | COc1ccc(N2C(=O)/C(=C/c3ccco3)C(=O)NC2=S)cc1 |  | 8.91 µM (active)
33 | Cc1ccc(-n2c(/C=C/c3cccc(C(F)(F)F)c3)nc3ccccc3c2=O)cc1 | 4.27% | 
34 | CCC(=O)CC(c1ccc([N+](=O)[O-])cc1)c1c(O)c2ccccc2oc1=O (stereo not given) | 42.5% | 
35 | Cc1ccc(C(c2c(O)c3ccccc3oc2=O)c2c(O)c3ccccc3oc2=O)cc1 |  | 12.6 µM (active)
36 | c1cncc(CNCCc2c[nH]c3ccccc23)c1 | -6.92% | 
37 | COc1ccc(CC(=O)N2CCN(CC(=O)NC(N)=O)CC2)cc1 | -0.17% | 
38 | COc1cc2c(cc1Oc1cccc(N(C)C)c1)NC(=O)C21CCN(CCC(C)C)CC1 | -19.5% [at 176 µM] | 
39 | COc1cc2c(cc1Oc1cccc(N(C)C)c1)NC(=O)C21CCN(c2cnccn2)CC1 | -25.7% | 
40 | Cc1cc(C)c2[nH]c(C(=O)N3CCC(C#N)(c4ccccc4)CC3)c(C)c2c1 | 3.76% | 
41 | C[S+](=O)([O-])N1CCC2(CC1)CC(c1cccnc1)=NO2 | 5.92% [at 6.33 µM] | 
42 | O=C1NC(=O)N(c2ccccc2)C(=O)/C1=C/c1ccc([N+](=O)[O-])s1 |  | 39.8 µM (active)
43 | COc1cccc(Nc2cc3c(cn2)CN(C)CCN3C)c1 | 17.4% [at 176 µM] | 
44 | COc1ccc(-c2cc([C@H]3CN4CC[C@H]3C[C@@H]4COC(=O)NC(C)C)nc(C)n2)cc1 | -0.937% [at 176 µM] | 
45 | COc1ccc(/C=C\[N+](=O)[O-])c(OC)c1 | -7.77% | 
46 | CC(C)C(=O)N1CCC2(CC1)NCc1ccccc1-n1ccnc12 | 14.6% | 
47 | CCOCCc1c(O)[nH]c(=S)[nH]c1=O |  | 14.1 µM (active)
48 | Cc1noc(C)c1CC(=O)N1[C@H]2CC[C@@H]1c1cnc(-c3ccccc3)nc1C2 | 21.1% | 

Row | Structure (SMILES) | activity change, negative = inhibition | Potency
49 | O=c1oc2ccccc2c(O)c1C(c1ccccc1O)c1c(O)c2ccccc2oc1=O | -16.9% | 
50 | COc1cc2c(cc1OC1CCCC1)NC(=O)C21CCN(c2nccs2)CC1 | 0.589% [at 176 µM] | 
51 | Cc1nn(Cc2ccccc2Cl)c(Cl)c1C(=O)OC(C(=O)NC(N)=O)C(C)C (stereo not given) | -14.7% | 
52 | COC(=O)c1ccc(NC(=O)N2[C@H]3CC[C@@H]2c2cnc(-c4ccc(F)cc4)nc2C3)cc1 | -11.1% | 
53 | C=C(C)C1(CCCC)C(=O)NC(=S)NC1=O |  | 44.7 µM (active)
54 | O=C1CC2CCN(Cc3cccnc3)CC2CCN1 (stereo not given) | 6.21% [at 12.5 µM] | 
55 | CN(Cc1ccccc1)C[C@H]1CN2CC[C@H]1C[C@@H]2CNC(=O)Nc1ccsc1 | -16.7% [at 176 µM] | 
56 | c1ccc2sc(SNC3CCCCC3)nc2c1 |  | 28.2 µM (active)
57 | COc1cccc(N2C(=O)NC(=O)/C(=C\c3ccc([N+](=O)[O-])s3)C2=O)c1 |  | 44.7 µM (active)
58 | O=[S+]1([O-])NC2(CCN(CC3CCOCC3)C2)COc2ccncc21 (stereo not given) | 3.45% [at 6.33 µM] | 
59 | C=CCN(C)C[C@H]1CN2CC[C@H]1C[C@@H]2CNC(=O)Nc1cccc(SC)c1 | 14.9% [at 176 µM] | 
60 | CCOC(=O)c1c(C)n(Cc2ccccc2Cl)c2ccc(O)cc12 |  | 20 µM (active)
61 | CCC(=O)c1ccc(OCC(=O)N2CCN(CC(=O)Nc3ccc(C)cc3)CC2)cc1 | -6.96% | 
62 | Cc1nc(C)c(C(=O)N2[C@H]3CC[C@@H]2c2cnc(-c4ccccc4)nc2C3)s1 | 46.2% | 
63 | COC(=O)C1=C(c2ccc3ccccc3c2)C[C@@H]2CC[C@H]1N2C(=O)NCCO | 6.64% | 
64 | CC(CNc1ccc([N+](=O)[O-])c2cnccc12)c1ccccc1 (stereo not given) | -17.5% | 
65 | Cc1ccc2c(n1)N(C)[C@H](CO)CCN(C1CCCC1)C2 | 18.6% [at 176 µM] | 
66 | O=c1c2ccccc2nc(/C=C/c2ccc(F)cc2)n1-c1ccccc1O | -4.15% | 
67 | Cn1nc(-c2cccs2)cc1[C@H]1CN2CC[C@H]1C[C@@H]2CNC(=O)Nc1ccccc1 | 26.6% [at 176 µM] | 
68 | OC(CNC1CCCCC1)c1ccccc1 (stereo not given) | 2.31% | 
69 | Cn1nc(-c2ccc(F)cc2)cc1[C@H]1CN2CC[C@H]1C[C@@H]2CNCc1ccccn1 | 99.3% [at 176 µM] | 
70 | Cc1nc(-c2ccc(N(C)C)cc2)cc([C@H]2CN3CC[C@H]2C[C@@H]3CNC(=O)C2CCC2)n1 | 33.5% [at 176 µM] | 

Reference: PubChem BioAssay AID1671190 (National Center for Advancing Translational Sciences (NCATS), 2021)
